Results reported in PubChem BioAssay.
Values without a mark were called inactive. No rule for the calls is given here.

Biological target: Pantothenate synthetase (Mycobacterium tuberculosis (strain ATCC 25618 / H37Rv)) (UniProt P9WIL5)
Experiment: Recombinant Mtb pantothenate synthetase (PanC) inhibitors, coupled enzyme, confirmatory (AID 375);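 also: 0% = full reaction with vehicle and 100% = no enzyme background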
Conditions: coupled enzyme assay; at 10 µM, stronger effect = higher value

Pantothenate synthetase (Mycobacterium tuberculosis (strain ATCC 25618 / H37Rv)), sequence (P9WIL5 whole entry, looked up): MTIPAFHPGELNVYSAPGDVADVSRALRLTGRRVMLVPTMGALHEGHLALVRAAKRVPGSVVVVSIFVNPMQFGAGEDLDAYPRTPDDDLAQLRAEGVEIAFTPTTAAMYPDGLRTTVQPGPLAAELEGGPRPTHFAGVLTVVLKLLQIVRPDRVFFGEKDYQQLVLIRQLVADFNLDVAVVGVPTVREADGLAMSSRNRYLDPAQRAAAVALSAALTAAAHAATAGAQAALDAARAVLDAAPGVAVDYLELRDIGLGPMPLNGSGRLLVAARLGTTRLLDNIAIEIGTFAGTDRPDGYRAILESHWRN

Compound	inhibition [%]
CCCS(=O)(=O)N1CCCC(C(=O)N2CCC(Cc3ccccc3)CC2)C1 (stereo not given)	0
O=C(CN1C(=O)COc2ccccc21)NCCN1CCc2ccccc2C1	7
COC(=O)[C@@H](NC(=O)NCc1ccccc1Cl)C(C)C	0
CCCCc1ccc(NC(=O)COCC)cc1	0
O=C(CCn1c(=O)sc2ccccc21)Nc1nccs1	0
CCCCCCC1/C(=N/O)CCC1C(=O)OC (stereo not given)	0
COc1cc(Br)cc(CN2CCN(C/C=C/c3ccccc3)CC2)c1O	0
CCCS(=O)(=O)N1CCC(C(=O)N2CCCC2)CC1	7
CC1=NS(=O)(=O)c2cc(Cl)ccc2N1	6
CC12CCC(C(=O)O)(c3nc(C#N)c(C#N)nc31)C2(C)C (stereo not given)	13
Cc1ccc(C(=O)NC(Cc2c[nH]c3ccccc23)C(=O)O)o1 (stereo not given)	0
O=C(O)CCN1C(=O)c2ccccc2C1=O	6
CCN1CCN(C(c2cccs2)C(C)NC(=O)c2ccccc2)CC1 (stereo not given)	12
CCOC(=O)CSc1nnc(Cn2nnc(-c3ccccc3)n2)n1CC	4
Cc1cc(C)nc(N2CCC(C(=O)Nc3ccc4c(c3)CCC4)CC2)n1	5
O=C1CC(c2ccco2)CC(O)=C1C=NCC1NCCc2ccccc21 (stereo not given)	0
CCOC(=O)N1CCC(NC(=O)CS(=O)(=O)Cc2nc(-c3ccccc3C)oc2C)CC1	3
CC1(C)CC(=O)C(C#N)=C(NCCCO)C1	0
CN(C)CC(C(=O)c1ccccc1)c1ccccc1 (stereo not given)	4
CCCCn1c(SCC(=O)c2ccc3c(c2)OCCO3)nnc1-c1ccco1	4

Compound	inhibition [%]
O=C(CN(c1ccc(F)cc1)S(=O)(=O)c1ccc2c(c1)OCCO2)NCC1CCCO1 (stereo not given)	0
CCCn1nc(CC(=O)O)c2ccccc2c1=O	0
Cc1cc(C)cc(NC(=O)CSc2nnc(Cc3cccn3C)n2-c2ccc(F)cc2)c1	6
CCN(CC)CCN1C(=O)C(O)=C(C(=O)c2cccs2)C1c1ccccn1 (stereo not given)	0
Cc1cc(C)c(C#N)c(SCC(=O)Nc2ccc(S(=O)(=O)Nc3onc(C)c3C)cc2)n1	0
c1ccc(CC2CCN(c3nc4ccccc4n4nnnc34)CC2)cc1	11
Cn1nnnc1SCC(=O)N1CCN(c2ccccc2)CC1	0
CCC(C(=O)OCCN(CC)CC)c1ccccc1 (stereo not given)	0
Nc1nc(N)c2nc(-c3ccccc3)c(N)nc2n1	0
CN1CC[n+]2cnc3ccccc3c21	1
CCc1ccc(C=NC23CN4CN(CN(C4)C2)C3)s1	0
COc1ccc(C(=O)NCCSc2ccccn2)cc1	5
O=C(CSc1nc(-c2ccco2)cc(C(F)(F)F)n1)NCCCn1ccnc1	8
O=c1oc2cc(O)ccc2c2oc3cc(O)ccc3c12	7
CCC(c1nnnn1CCOC)N(Cc1ccc(C)cc1)Cc1cc2cc(OC)ccc2[nH]c1=O (stereo not given)	0
CCS(=O)(=O)Nc1ccc(C(=O)CC2(O)C(=O)Nc3ccccc32)cc1 (stereo not given)	14
O=C(c1ccc2c(c1)OCCO2)C1CCN(C(=O)c2ccc(F)cc2)CC1	0
O=S(=O)(NCCc1ccncc1)c1cc(Br)ccc1F	0
COCCNC(=O)CN(C)S(=O)(=O)c1ccc2c(c1)OCCO2	7
Cc1cn([C@H]2C[C@H](N=[N+]=[N-])[C@@H](CO)O2)c(=O)[nH]c1=O	0
